Consider 40 molecules from PubChem BioAssay (Tox21).

Records with an inconclusive call do not appear. Where a call stands in place of a potency, no number is given. A number with no mark means an inactive call. Activity calls are given as the source filed them. Calls come from the whole dose curve; as a rule, active = well fitted cell-killing curve with a large enough effect in the repeat runs; inconclusive = weak or mixed curves; inactive = flat fitted curve, though single readings scatter.
Potency is the fitted concentration of half-maximal effect.

This experiment in a line: qHTS RealTime-Glo MT Cell Viability Assay in HepG2 cells - 24 hour (AID 1224867). Note: nearly all actives have a fitted effect of over 50% in size. The note with it: RealTime-Glo luminescence; series mostly up to 76.8 µM. From the text:
U.S. Tox21 Program National Center for Advancing Translational Sciences [NCATS] NIH Chemical Genomics Center [NCGC] U.S. Environmental Protection Agency [EPA] National Institutes of Environmental Health Sciences [NIEHS] National Toxicology Program [NTP] U.S. Food and Drug Administration [FDA] Tox21 Assay Overview: Measure of cell viability is critical in the cell-base assay. Analysis of cell viability is necessary for the characterization of cell responses to cytotoxic drugs and environmental stress. A RealTime-Glo MT Cell Viability Assay to monitor cell viability in real time of continues cell culture during 40 hours of compound treatment was used to screen Tox21 10K library compounds in HepG2 cells. The RealTime-Glo MT Cell Viability Assay is a nonlytic, homogeneous, bioluminescent method to measure cell viability in real time using a simple, plate-based method. The assay involves adding NanoLuc luciferase and a cell-permeant prosubstrate to cells in culture. Viable cells reduce the proprietary prosubstrate to generate a substrate for NanoLuc luciferase. This substrate diffuses from cells into the surrounding culture medium, where it is rapidly used by the NanoLuc Enzyme to produce a luminescent signal. The signal correlates with the number of viable cells, making the assay well suited for cytotoxicity studies.
Tox21 Assay Protocol Summary: The mixture of HepG2 cell suspension and reagents were dispensed at 600cells/6 ul/well in 1536-well tissue culture treated black solid bottom plates using a Multidrop dispenser. After the assay plates were incubated at a 37 C/5% CO2 incubator for 5 hours, 23 nL of compounds dissolved in DMSO, positive and negative controls was transferred to the assay plate by a pintool work station. The plates were incubated at 37 C for 40 hours. The luminescence intensity were measured at 0h, 8h, 16h, 24h, 32h and 40h time points using ViewLux plate reader during compound treatment.
A general note: qHTS replaces the single test concentration by a dilution series.
On to `COc1cc(NS(=O)(=O)c2ccc(N)cc2)nc(C)n1`, for which the Potency entry is “inactive”.

As to `CCCc1nc2c(C)cc(-c3nc4ccccc4n3C)cc2n1Cc1ccc(-c2ccccc2C(=O)O)cc1`, the Potency entry is “inactive”.

`Nc1ccc(F)cc1`: the Potency result was “inactive”.

Consider `O=C(O)c1cccc(C[C@@H]2COc3ccc(OCc4nc5cc(F)ccc5s4)cc3[C@@H]2O)c1`, for which the Potency entry was “inactive”.

For `CCCCCCCCCCCCCOC(=O)CCSCCC(=O)OCCCCCCCCCCCCC`, the activity change, negative = cytotoxicity is -1.37% [at 15.8 µM].

For the molecule `CC(=O)C(=O)CC(C)C`, the Potency entry is “inactive”.

For the molecule `Cc1ccccc1S(N)(=O)=O`, the Potency entry was “inactive”.

For the molecule `C/C(C=O)=C\c1ccccc1`, the Potency entry is “inactive”.

For the molecule `CC(CCc1ccc(O)cc1)NCCc1ccc(O)c(O)c1` (stereo not given), the Potency entry is “inactive”.

Turning to `CCCCCCCC(=O)Oc1c(Br)cc(C#N)cc1Br`, the Potency entry was “inactive”.

Regarding `Cc1cc(CCCOc2c(C)cc(-c3noc(C(F)(F)F)n3)cc2C)on1`, the Potency entry is “inactive”.

Consider `CN(C)CC/C=C1\c2ccccc2Sc2ccc(Cl)cc21`, for which the Potency is 23.9 µM (active).

Take `Cc1oc(=O)oc1COC(=O)[C@@H]1N2C(=O)[C@@H](NC(=O)[C@H](N)c3ccccc3)[C@H]2SC1(C)C`: the Potency entry was “inactive”.

With `CCSC(=O)N(CC)CC`, the Potency result was “inactive”.

For the molecule `CC(C)CC(O)CC(C)C`, the Potency result was “inactive”.

As to `O=C(O)CCCc1c[nH]c2ccccc12`, the Potency result was “inactive”.

As to `Nc1c(Cl)cc(Cl)cc1[N+](=O)[O-]`, the Potency result was “inactive”.

For `CC(=O)OCCC(C)CC(C)(C)C` (stereo not given), the Potency result is “inactive”.

For the molecule `Cc1ccc(NC(=O)N(C)C)cc1NC(=O)N(C)C`, the Potency entry was “inactive”.

Regarding `CCCCOCCOC(=O)c1cccnc1`, the Potency entry is “inactive”.

Turning to `O=C(O)c1cccc(Oc2ccccc2)c1`, the Potency entry was “inactive”.

Regarding `CC1=CC[C@@H]2C[C@H]1C2(C)C`, the activity change, negative = cytotoxicity is 0.892% [at 15.8 µM].

Take `CC(C)c1ccc(C#N)cc1`: the Potency result is “inactive”.

Regarding `Cc1cccc2sc(N)nc12`, the Potency result was “inactive”.

Regarding `CNC1CCCN(c2c(F)cc3c(=O)c(C(=O)O)cn(C4CC4)c3c2OC)C1` (stereo not given), the Potency entry was “inactive”.

Turning to `CCCCC[C@H](O)/C=C/[C@H]1[C@H](O)CC(=O)[C@@H]1C/C=C\CCCC(=O)O`, the Potency result was “inactive”.

With `BrC(Br)C(Br)Br`, the Potency result was “inactive”.

Consider `C[C@@H]1C[C@H]2[C@@H]3CCC4=CC(=O)C=C[C@]4(C)[C@@]3(F)[C@@H](O)C[C@]2(C)[C@@]1(O)C(=O)COP(=O)(O)O`, for which the Potency result was “inactive”.

Take `CCC(C)(C)C(=O)O`: the Potency entry was “inactive”.

For `CCC(=O)OCc1ccc(OC)cc1`, the Potency entry is “inactive”.

For `CN=C(N)NC(=O)Nc1c(C)cccc1C`, the Potency entry is “inactive”.

As for `O=C1c2ccccc2C(=O)c2c(O)ccc(O)c21`, the Potency result was “inactive”.

For the molecule `COc1ccc2nc(S(=O)Cc3ncc(C)c(OC)c3C)[nH]c2c1` (stereo not given), the Potency entry is “inactive”.

On to `O=C(NS(=O)(=O)/C=C/c1ccccc1)c1ccc(F)cc1Cl`, for which the Potency entry was “inactive”.

Consider `CCCCCCCCCCCSCC(=O)O`, for which the Potency result was “inactive”.

With `O=C1OC(=O)c2c(Br)c(Br)c(Br)c(Br)c21`, the Potency result was “inactive”.

For the molecule `CNc1c2c(nn1C)CCCC2`, the Potency result was “inactive”.

For the molecule `COc1ccc(CCN(C)CCCN2CCc3cc(OC)c(OC)cc3CC2=O)cc1OC`, the Potency result is “inactive”.

With `CCc1ccc(C)cc1`, the Potency entry was “inactive”.

In the case of `CC(C)C(=O)OCCOc1ccccc1`, the Potency result is “inactive”.
